# Results filed as inconclusive are left out. The source made the active and inactive calls. The call rests on the fitted dose curve; in most records, active means well fitted inhibition curve with a large enough effect; inconclusive means small, poorly fitted or top-dose-only effect, or effect the other way; inactive means flat fitted curve, though single readings scatter.
# Molecular target: Lysosomal acid glucosylceramidase (Homo sapiens) (UniProt P04062)
# Test: qHTS Assay for Inhibitors and Activators of N370S glucocerebrosidase as a Potential Chaperone Treatment of Gaucher Disease: Purified N370S Glucocerebrosidase Cleavage of Glucosylceramide
# Conditions: purified N370S GCase; series mostly up to 77.6 µM; activity change, negative = inhibition: at the top concentration
# From the text: NIH Chemical Genomics Center [NCGC]
# NIH Molecular Libraries Probe Production Centers Network [MLPCN]
# Assay Submitter (PI): Wei Zheng
# Glucocerebrosidase (GC) catalyzes the hydrolysis of beta-glucocerebroside to glucose and ceramide in lysosomes. Mutations in the glucocerebrosidase gene result in Gaucher disease, an autosomal recessive lysosomal storage disorder. Many of the mutations encountered in patients with Gaucher disease are missense alterations that may cause misfolding, decreased stability and/or mistrafficking of this lysosomal protein. […] These inhibitors include iminosugar analogs and three non-iminosugar inhibitors identified from a previous HTS of 62,000 compounds with the wild type recombinant enzyme. However, the enhancement of enzyme activity by the chaperone action of an enzyme inhibitor must be balanced against the direct inhibition of the enzyme. An enzyme activator could also function as a chaperone by binding to the enzyme and helping to correct its misfolding and mistrafficking. While activators for GC have not yet been identified, they may have better therapeutic potential than inhibitors. Therefore the discovery and development of chemical activators may provide a new strategy for the chaperone therapy.
# We have optimized a new assay using N370S mutant GC derived from the spleen of a Gaucher patient. […] In addition, the MLPCN compound library has expanded, which increases the chance of finding new and better probes.
# This assay characterizes compound activity using purified, mutant enzyme cleavage of the native substrate for the enzyme instead of mutant enzyme from tissue homogenate. Compound activity differences may be due to the absence of endogenous cofactors found in tissue homogenate as well as inherent differences in enzyme stability and catalytic activity using the difference substrates.
# NCGC Assay Protocol Summary:
# This is an enzyme assay using glucosylceramide from soy (Avanti Polar Lipids Catalog #: 131304P) as the substrate and recombinant human glucocerebrosidase as the enzyme preparation. Upon hydrolysis of the substrate, the glucose product can be detected using the Amplex Red Glucose Oxidase Assay Kit (Invitrogen catalog #: A22189). The product of this reaction can be read with a fluorescence plate reader with an excitation at 573 nm and an emission at 610 nm. Data were normalized to the controls for basal activity (without enzyme) and 100% activity (with enzyme). The AC50 values were determined from concentration-response data modeled with the standard Hill equation.
# Assay buffer for enzyme reaction: 50 mM citric acid (titrated with potassium phosphate to pH 5.9), 0.01% Tween-20 (pH 5.9 is an optimal condition for this enzyme assay)
# Assay buffer for Amplex Red reaction: Tris-HCl, pH 7.5
# 1536-well assay protocol for the glucocerebrosidase assay:
# (1) Add 2 ul/well glucocerebrosidase enzyme solution (5 nM final)
# (2) Add 23 nL compounds in DMSO solution. The final titration was 0.7 nM to 77 uM.
# (3) Add 1 ul of glucosylceramide solution (50 uM final)
# (4) Incubate at 37C for 40 min
# (5) Add 2 ul tris-HCl buffer with Amplex Red reagents
# (6) Incubate 45 min at room temperature.
# (7) Detect the assay plate in a ViewLux plate reader (PerkinElmer) with Ex=573 nm and Em=610nm.
# Keywords: Glucocerebrosidase, beta-glucosidase, Gaucher Disease, pharmacological chaperone, chaperone therapy, high throughput screening, glucocerebrosidase inhibitor, MLSMR, MLSCN, NIH Roadmap, qHTS and NCGC
# Sequence of Lysosomal acid glucosylceramidase (Homo sapiens) (P04062 whole entry N409S): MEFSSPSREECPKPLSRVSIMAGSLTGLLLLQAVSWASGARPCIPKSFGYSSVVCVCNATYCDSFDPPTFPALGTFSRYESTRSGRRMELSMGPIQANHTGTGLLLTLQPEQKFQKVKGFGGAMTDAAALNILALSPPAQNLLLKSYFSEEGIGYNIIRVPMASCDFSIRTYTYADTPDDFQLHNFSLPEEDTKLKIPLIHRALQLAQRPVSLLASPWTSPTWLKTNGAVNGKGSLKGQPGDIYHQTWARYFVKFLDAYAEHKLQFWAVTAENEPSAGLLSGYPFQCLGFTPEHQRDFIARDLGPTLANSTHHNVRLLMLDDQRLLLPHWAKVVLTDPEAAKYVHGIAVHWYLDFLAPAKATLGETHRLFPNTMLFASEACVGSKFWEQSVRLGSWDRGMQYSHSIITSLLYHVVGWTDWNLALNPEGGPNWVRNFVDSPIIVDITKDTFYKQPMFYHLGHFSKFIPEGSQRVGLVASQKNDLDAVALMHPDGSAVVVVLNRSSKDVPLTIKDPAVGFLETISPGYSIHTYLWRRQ
Structure (SMILES),"activity change, negative = inhibition",Potency
c1csc(-c2nc(NCC3CCCO3)c3ccccc3n2)c1 (configuration not stated),-6.96% (inactive),
CC1(C)CC(=O)C2=C(C1)c1c(ccc3ccccc13)NC2c1ccc(Br)o1 (configuration not stated),13.7% (inactive),
O=S(=O)(c1ccc(Cl)cc1)N1CCN(c2nc(-c3cccs3)nc3ccccc23)CC1,,inactive
COc1ccc(S(=O)(=O)N2CCN(c3nc(-c4cccs4)nc4ccccc34)CC2)cc1,2.55% (inactive),
O=S(=O)(c1ccc(F)cc1)N1CCN(c2nc(-c3ccc(F)cc3)nc3cc(Cl)ccc23)CC1,12.9% (inactive),
Clc1ccccc1-c1nccc(NCc2ccccc2)n1,-2.27% (inactive),
Cc1ccc(-c2nc(N3CCN(S(=O)(=O)c4ccc(F)cc4)CC3)c3ccc(Cl)cc3n2)cc1,-6.45% (inactive),
NS(=O)(=O)c1ccc(S(=O)(=O)N2CCN(c3nc(-c4cccs4)nc4ccccc34)CC2)cc1,-13.7% (inactive),
O=C(CSc1nccc(-c2cccs2)n1)Nc1cccc(Cl)c1,25.1% (inactive),
N#Cc1ccc(S(=O)(=O)N2CCN(c3nc(-c4cccs4)nc4ccccc34)CC2)cc1,-5.08% (inactive),
O=S(=O)(c1cccc(C(F)(F)F)c1)N1CCN(c2nc(-c3cccs3)nc3cc(Cl)ccc23)CC1,6.21% (inactive),
N=c1c2c(-c3ccccc3)c(-c3ccccc3)n(Cc3ccco3)c2ncn1CCCn1ccnc1,-8.82% (inactive),
O=S(=O)(c1ccc2c(c1)OCCO2)N1CCN(c2nc(-c3ccccc3)nc3ccccc23)CC1,7.83% (inactive),
O=S(=O)(c1ccccc1C(F)(F)F)N1CCN(c2nc(-c3cccs3)nc3ccccc23)CC1,4.16% (inactive),
Cc1ccc(S(=O)(=O)N2CCN(c3nc(-c4cccs4)nc4ccccc34)CC2)cc1,,inactive
COc1cccc(S(=O)(=O)N2CCN(c3nc(-c4cccs4)nc4ccccc34)CC2)c1,6.72% (inactive),
COc1ccccc1C(=O)COC(=O)c1ccccc1OCC(=O)Nc1ccc(SC(F)F)cc1,-9.62% (inactive),
Nc1nc(-c2ccccc2)c(N=Nc2ccc(Cl)cc2)s1,-9.16% (inactive),
Cc1cc(C)cc(N(CC(=O)NC2CCCCCC2)S(=O)(=O)c2c(C)[nH]c(=O)[nH]c2=O)c1,,14.1 µM (active)
COc1ccc(-c2nc(N3CCN(S(=O)(=O)c4ccccc4)CC3)c3ccccc3n2)cc1,18.5% (inactive),
Cc1ccccc1S(=O)(=O)N1CCN(c2nc(-c3cccs3)nc3ccccc23)CC1,20% (inactive),
O=S(=O)(c1ccc(Cl)cc1)N1CCN(c2nc(-c3cccc(Br)c3)nc3ccccc23)CC1,6.57% (inactive),

# From PubChem BioAssay AID2596 (National Center for Advancing Translational Sciences (NCATS), 2010)
